GALK inh – galactokinase (human) inhibition; hit rate 0.007% among 270,000; Potency, µM (doses to about 57.5 µM), for the others: at the top dose activity change, negative = inhibition, usual class: inhibitors; Purified GALK, Kinase-Glo residual ATP luminescence; P51570; further: potency means the concentration at half of the fitted maximal effect; on the % scale 0 is the no-effect control and ±100 the full control effect
Target sequence (P51570 whole entry, looked up): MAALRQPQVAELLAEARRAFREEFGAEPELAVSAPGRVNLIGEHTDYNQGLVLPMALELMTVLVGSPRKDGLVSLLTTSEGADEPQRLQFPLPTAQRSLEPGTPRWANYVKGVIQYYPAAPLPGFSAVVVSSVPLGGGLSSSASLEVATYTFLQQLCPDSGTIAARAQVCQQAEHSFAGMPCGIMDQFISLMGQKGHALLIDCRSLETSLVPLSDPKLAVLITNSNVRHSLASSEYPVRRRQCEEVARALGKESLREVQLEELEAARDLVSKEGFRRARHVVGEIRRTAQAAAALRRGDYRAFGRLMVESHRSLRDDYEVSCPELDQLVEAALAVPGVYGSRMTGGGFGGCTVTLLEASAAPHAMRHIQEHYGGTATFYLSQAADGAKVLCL
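ATP-depletion format; final 35 uM ATP, 100 uM D-galactose, 5 nM enzyme; pH 8.0 HEPES/Mg2+ buffer; 60 min RT; luminescence read 10 min after detection reagent.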
PKM2 act – PKM2 (human) enzyme activation | purified PKM2, Kinase-Glo ATP luminescence, activation; response scale: 0% is enzyme alone, no compound | Potency, µM (highest dose often 57.5 µM), inactives show at the highest dose activation, hits mostly activators | hit rate 0.34% among 260,000 | AID 1631; further: potency means the concentration at half of the fitted maximal effect; on the % scale 0 is the no-effect control and ±100 the full control effect; nearly all actives have a fitted effect of over 55% in size
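hPK-M2, >95% pure; 0.1 mM ADP / 0.5 mM PEP final; imidazole pH7.2 buffer w/ 7 mM MgCl2, 50 mM KCl; 1 h RT; Kinase-Glo lum. Intermediate enzyme activity for dual inhibitor/activator qHTS.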
PI4K2A inh – PI4K2A (human) kinase inhibition; hit rate 0.13% among 420,000; activity change, negative = inhibition, % at 76.9 µM; purified PI4K2A, ADP-Glo luminescence, 1 h; active compounds read low; in the data active means activity change below about -50%; inconclusive means mostly about -30% to -49%;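 further: -100% = wells without enzyme as full effect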
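In this quantitative HTS, ADP production by PI4K2A was quantified luminescently after 1 h at ambient temperature; 100 microM adenosine served as plate-quality control.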
TrxR1 inh – inhibitors of rat thioredoxin reductase 1; recombinant rTrxR1, NADPH fluorescence consumption, selenite substrate; Potency, µM (highest dose often 114 µM), for inactives: at the highest dose activity change, negative = inhibition, usual class: inhibitors; hit rate 1% among 390,000; AID 588453; further: potency means the concentration at half of the fitted maximal effect; on the % scale 0 is the no-effect control and ±100 the full control effect; nearly all actives have a fitted effect of over 65% in size
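Rat TrxR1 (90 nM in the dispensed reagent) was pre-reduced with 400 uM NADPH for 5 min at room temperature, then incubated with compound for 15 min. After 400 uM selenite was added, NADPH fluorescence (Ex 340/Em 450 nm) was followed for 8 min.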
TrxR1 substrate – substrates of rat thioredoxin reductase 1 | O89049 | purified TrxR1 substrate turnover, NADPH consumption readout | Potency, µM (highest dose often 114 µM), for inactives: at the top dose activity change, negative = substrate turnover | hit rate 0.01% among 390,000; further: potency means the concentration at half of the fitted maximal effect; on the % scale 0 is the no-effect control and ±100 the full control effect; nearly all actives have a fitted effect of over 50% in size
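Rat TrxR1, dispensed at 90 nM, was prereduced with 400 uM NADPH (final) for 5 min at ~22 deg C, then incubated with compound 15 min before 400 uM selenite. A first-read NADPH fluorescence drop versus no-compound background flagged substrates.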
HeLa tox – reduces HeLa cell viability in PKM2 activator counter-screen; 230 tested, under 10 active; shares compounds with PKM2 act; HeLa viability, CellTiter-Glo ATP luminescence, 24 h; activity change, negative = cytotoxicity, % at 57.5 µM; further: % of control where 0% means no effect
* hit, by the source's call; [ ] = remark or other dose. A selection: hits, their analogues and other compounds. The true share with any hit is near 1.2%. Unless noted, the call rests on the fitted dose curve; in most records, active means well fitted curve in the direction sought with a large enough effect; inconclusive means small, poorly fitted or top-dose-only effect, or another doubt; inactive means no such curve, though single readings can be large; an effect the other way counts as inactive or inconclusive.

For CCOC(=O)C1=C(C)N=c2s/c(=C\c3ccc(OCC(=O)O)cc3)c(=O)n2C1c1ccccc1 (stereo unspecified) the results were GALK inh -9%, PKM2 act -1%, PI4K2A inh -20, TrxR1 inh 21%[57.1 µM] and TrxR1 substrate 7%[57.1 µM].
For Cc1cccc(N2CCN(C(=O)CCc3c(C)nc4ncnn4c3C)CC2)c1C the results were PI4K2A inh 2, TrxR1 inh 31% and TrxR1 substrate 7%.
For COC(=O)c1cc(-c2cccs2)c(=O)n2c1CCC2 the results were PI4K2A inh 1.
For CCNS(=O)(=O)c1ccc(NC(=O)c2ccc(Cn3cc(Br)cn3)o2)cc1 the results were PKM2 act 5µM*, PI4K2A inh -2, TrxR1 inh -3%, TrxR1 substrate -6% and HeLa tox 0.
`Cc1oc(-c2ccc(Cl)cc2)nc1CS(=O)CC(=O)NCCCN1CCN(Cc2ccccc2)CC1` (stereo unspecified) gave GALK inh -1%, PI4K2A inh -2, TrxR1 inh -24% and TrxR1 substrate 2%.
`O=S(=O)(NCCNS(=O)(=O)c1c(F)cccc1F)c1ccc2c(c1)OCCO2` gave PI4K2A inh -2, TrxR1 inh 38%[57.1 µM], TrxR1 substrate 15%[57.1 µM] and HeLa tox -2.
Screening COC(=O)[C@@]1(Cc2ccc(F)cc2)[C@H]2c3cc(C(=O)N4CCCC4)n(Cc4ccc(C)c(F)c4F)c3C[C@H]2CN1C(=O)c1ccccc1 returned PKM2 act -12% and PI4K2A inh -3.
For Cc1ccc(NS(=O)(=O)c2ccc3c(c2)CCC(=O)N3)cc1C the results were GALK inh -2%, PKM2 act 0.79µM*, PI4K2A inh 1, TrxR1 inh 11%[57.1 µM], TrxR1 substrate 8%[57.1 µM] and HeLa tox inconclusive.
`CCc1nnc(NC(=O)CSc2nnc(-c3ccc(NS(=O)(=O)c4ccccc4)cc3)o2)s1` gave GALK inh -4%, PKM2 act 0.79µM*, PI4K2A inh -3, TrxR1 inh -7%, TrxR1 substrate -20% and HeLa tox 6.
O=C(c1ccc2c(=O)n(Cc3ccco3)c(=S)[nH]c2c1)N1CCN(Cc2ccccc2)CC1 was read as GALK inh -1%, PKM2 act 0.63µM*, PI4K2A inh -8, TrxR1 inh -17%, TrxR1 substrate 2% and HeLa tox -2.
COc1cccc(CNC(=O)CCC2CCCN(C(=O)c3cc(C4CC4)[nH]n3)C2)c1 (stereo unspecified) was read as GALK inh 1%, PKM2 act 3.5µM*, PI4K2A inh 1, TrxR1 inh 20%, TrxR1 substrate 5% and HeLa tox -4.
For COc1ccc(CCN2C(=O)N(c3cccc(C)c3)C(=O)C2CC(=O)Nc2ccccc2)cc1OC (stereo unspecified) the results were PI4K2A inh -1, TrxR1 inh 8% and TrxR1 substrate -6%.
Screening Cc1cccc(NS(=O)(=O)c2cc3c(cc2C)n(C)c(=O)c(=O)n3C)c1 returned PKM2 act 0.4µM*, PI4K2A inh 4, TrxR1 inh 9%[57.1 µM], TrxR1 substrate -1%[57.1 µM] and HeLa tox -25.
CCOC(=O)[C@]12CCCC=C1N(CCCOC)C(=O)[C@@H]2CC(=O)N1CCC(c2ccccc2)CC1 was read as PI4K2A inh 1.
CCn1c(SCC(=O)Nc2cccc(O)c2)nc2c1c(=O)n(C)c(=O)n2C was read as GALK inh 8%, PKM2 act 1.1µM*, PI4K2A inh -1, TrxR1 inh 12%, TrxR1 substrate 7% and HeLa tox -5.
`S=C(Nc1ccccc1)Nc1ccccc1C#Cc1ccccc1` gave PKM2 act 2%.
Screening O=S(=O)(NCCCCNS(=O)(=O)c1c(F)cccc1F)c1ccc2c(c1)OCCO2 returned PI4K2A inh -3, TrxR1 inh 23%, TrxR1 substrate 12% and HeLa tox 4.
`c1ccc(-c2nc(-c3ccccn3)no2)cc1` gave GALK inh 11%, PKM2 act -49%, PI4K2A inh inconclusive, TrxR1 inh 22% and TrxR1 substrate 9%.
Screening CC(Sc1ncc(C#N)c(N)n1)C(=O)Nc1ccccc1 (stereo unspecified) returned GALK inh 2%, PKM2 act 4.5µM*, PI4K2A inh -2, TrxR1 inh 3%[57.1 µM], TrxR1 substrate 5%[57.1 µM] and HeLa tox -1.
Oc1ccc[n+](CC(O)c2ccccc2)c1 (stereo unspecified) was read as PI4K2A inh -3, TrxR1 inh 9%[57.1 µM] and TrxR1 substrate 10%[57.1 µM].
For CC(=O)N(c1ccccc1)C1SC(=O)N(c2ccccc2)C1=O (stereo unspecified) the results were GALK inh 6%, PKM2 act 0.56µM*, PI4K2A inh 4, TrxR1 inh 4%, TrxR1 substrate 13% and HeLa tox 0.
O=c1c2ccccc2sn1-c1ccc(S(=O)(=O)N2CCCC2)cc1 was read as GALK inh 6%, PKM2 act 1.4µM*, PI4K2A inh -2, TrxR1 inh 50%, TrxR1 substrate 3% and HeLa tox 0.
COc1ccc(S(=O)(=O)Nc2nc3c(s2)CCCC3)cc1 was read as GALK inh 2%, PKM2 act 5µM*, PI4K2A inh -9, TrxR1 inh 3%, TrxR1 substrate -3% and HeLa tox -27.
For COC(=O)c1[nH]c2ccccc2c1NS(=O)(=O)c1ccc(F)c(C)c1 the results were GALK inh 0%, PKM2 act 10µM*, PI4K2A inh 1, TrxR1 inh 8%, TrxR1 substrate -6% and HeLa tox -10.
Screening Nc1ccc(N2CCN(c3ncc(C(F)(F)F)cc3Cl)CC2)c(C(F)(F)F)c1 returned PI4K2A inh 5, TrxR1 inh -4% and TrxR1 substrate -14%.
O=S(=O)(c1cccs1)N1CCN(S(=O)(=O)c2cccs2)CC1 was read as GALK inh -3%, PKM2 act 0.4µM*, PI4K2A inh 0, TrxR1 inh 25%[57.1 µM], TrxR1 substrate -8% and HeLa tox -6.
`COC(=O)C1=C(C(=O)OC)[C@@]2([C@@H](Cc3ccc(C)cc3)Nc3ccccc3)C=C[C@@H]1O2` gave PI4K2A inh 15.
`COc1ccc(-c2nc3cnccn3c2Nc2ccc(C)cc2)cc1` gave GALK inh -2%, PKM2 act 1%, PI4K2A inh -4, TrxR1 inh 25%[57.1 µM] and TrxR1 substrate 22%[57.1 µM].
`COc1cccc2c1C(=O)C=C(C)C2=O` gave GALK inh -4%, PKM2 act 24%, PI4K2A inh -11, TrxR1 inh 21%[57.1 µM] and TrxR1 substrate 16%[57.1 µM].
`Cc1ccc(NC(=O)Cn2sc3nc(C)cc(C)c3c2=O)c(Cl)c1` gave GALK inh 0%, PKM2 act 3.5µM*, PI4K2A inh -1, TrxR1 inh -26%, TrxR1 substrate -12% and HeLa tox inconclusive.
